Assay outcomes as filed in PubChem BioAssay.
Pf apPOL block: Pf-apPOL DNA polymerase inhibition. inhibition, % at 10 µM. Recombinant Pf-apPOL, molecular beacon fluorescence, 1.5 h. AID 1794808. 0.25% of 210,000 active
mHTT-CaM PPI inh: disrupts binding of mutant huntingtin to calmodulin; 3.6% of 190,000 active; AlphaScreen His-mHTT/GST-CaM binding, luminescence; P42858; inhibition, % at 15 µM;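 note: 0% = both proteins with DMSO and 100% = one protein alone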
The depositor's hits bear a star; i = inactive; / = no result shown. Compounds with a hit are over-represented: about 3.5% of the library has one in this group of screens. Cut-off read from the data, not from the text of the source: active = inhibition above about 50%; inactive = the rest.

SMILES	Pf apPOL block	mHTT-CaM PPI inh
CC(=O)Nc1cccc(NC(=O)c2sc3nc(-c4ccccc4)cn3c2C)c1	-2.3	12.0
Oc1ccc(Cl)cc1C1=NNC(c2ccc3c(c2)OCCO3)C1 (stereo unspecified)	-2.7	63.0*
CC1(C)CC2CC(C)(CN2C(=O)/C(=C/c2ccco2)NC(=O)c2ccc(Cl)cc2)C1 (stereo unspecified)	-0.5	62.0*
O=C(CCc1ccccc1)NC(c1cccs1)c1ccc2cccnc2c1O (stereo unspecified)	-4.3	19.0
CC(=O)c1cccc(NC(=O)CCN2C(=O)c3ccccc3C2=O)c1	-6.5	2.0
Cc1cccc(C2=NN(c3ccc(Br)cc3)[C@@H](C(=O)N3CCOC3=O)[C@@H]2c2ccccc2)c1	0.4	-78.2
O=C(Nc1nnc(-c2ccco2)o1)c1c[nH]c2ccccc12	-27.7	72.5*
Cc1cc(C)c(C)c(S(=O)(=O)N2CCN(C)CC2)c1C	-3.1	-4.4
CCc1nc(-c2c(C)cc(C)nc2NC(=O)c2ccc(C(F)(F)F)cc2)no1	-2.2	-7.0
CC(=O)c1ccc(OCc2cn(CC(=O)c3ccc(O)cc3)nn2)cc1	11.0	4.4
COc1cc(/C=C(\C#N)c2ccc([N+](=O)[O-])cc2)ccc1O	-1.8	38.2
O=C(c1ccccc1)N1CCC(CCNS(=O)(=O)c2ccc(F)cc2)CC1	-1.6	25.9
Cc1cccc(C2=NC3(CCN(CC(=O)NCc4ccc(Cl)cc4)CC3)NC2=O)c1	11.3	53.3*
COCCN=C1Nc2ccccc2NC12CCCN(C(=O)Nc1ccc(C)cc1C)C2 (stereo unspecified)	-9.1	99.8*
COc1cc(CN2CCN(Cc3ccccc3C(F)(F)F)CC2)cc2c1OCO2	0.8	13.0
COC(=O)c1sccc1NC(=O)C1CC(C)=C(C)CC1C(=O)O (stereo unspecified)	-6.5	/
Cc1oc2cc(O)ccc2c(=O)c1-c1ccc2c(c1)OCCCO2	1.0	3.3
CCOc1ccc2c(c1)OC(=Cc1ccccc1OS(C)(=O)=O)C2=O	-4.6	0.7
COc1ccc(OCC(=O)N2CCCC3(C2)Nc2ccccc2NC3=NC(C)(C)C)cc1 (stereo unspecified)	2.6	34.0
COc1ccccc1NC(=O)N1CCC(CNC(=O)C(=O)Nc2cccnc2)CC1	-5.6	-8.9
Cc1cc(C)c(O)c(N=Cc2cc3c(cc2[N+](=O)[O-])OCO3)c1	-1.7	52.0*
Cc1ccc(NC(=O)CN2CCN(C3c4ccccc4-c4ccccc43)CC2)cc1F	0.2	22.0
Cc1ccc(NC(=O)N2CCC(N3CCN(Cc4ccccc4)C3=O)CC2)cc1Cl	-3.7	1.5
O=C(Cc1ccc(F)cc1)Nc1ncccn1	-2.6	16.8
CCN1CCN(CC(=O)N2N=C(c3ccc(F)cc3)CC2c2cccn2C)CC1 (stereo unspecified)	-4.0	98.4*
SMILES	Pf apPOL block	mHTT-CaM PPI inh
CC(=O)N1CCN(C(=O)CN2CCc3sccc3C2c2ccccc2C)CC1 (stereo unspecified)	-6.6	1.9
Cc1nc(-c2ccc(C)c(S(=O)(=O)N3CCN(c4ccccc4)CC3)c2)cs1	3.2	-1.1
CCC1=NN(C(=O)Cc2ccc(OC)cc2)C(O)(C(F)(F)F)C1 (stereo unspecified)	2.4	-9.0
COc1ccc(-c2nnc(NC(=O)Nc3ccccc3OC)s2)cc1	-3.1	0.2
CN(C)c1ccc(NC(=O)c2cc3ccccc3o2)cc1	-4.1	59.7*
O=C(CSc1ncccn1)Nc1nccs1	-0.6	-17.3
C#CCSc1nnc2nc(C)cc(C)n12	-8.2	0.3
O=C(Nc1nc2c(s1)CCc1ccccc1-2)c1ccc(N2C(=O)CCC2=O)cc1	-0.5	-13.0
NNc1ccc2c(Cl)cc(Cl)c(O)c2n1	-5.4	99.6*
COc1ccc2c(=O)c3c(oc2c1)C(=O)N(CCN(C)C)C3c1cccc(OC)c1OC (stereo unspecified)	-9.3	4.6
O=C1OC(c2ccccc2)=N/C1=C/c1ccc(-c2cccc([N+](=O)[O-])c2)o1	4.0	19.0
CCCC1=NN(c2ccccc2)C(=O)/C1=C/c1cc(OC)c(OC)cc1Cl	-4.3	5.0
CC(C)(C)c1ccc(OCNC(=O)c2ncn[nH]2)cc1	-1.5	73.0*
CC(C(=O)NCc1ccco1)C1CCN(S(=O)(=O)c2ccc(Cl)s2)CC1 (stereo unspecified)	1.5	5.5
O=C1Nc2ccc(Br)cc2/C1=C/c1ccc(OC2CCCC2)cc1	-11.8	46.0
O=C1NN(c2ccc(Cl)c(Cl)c2)C(=O)/C1=C/c1ccc(-c2cccc(C(=O)O)c2)o1	-3.5	17.0
CN1c2cc(C(=O)N3CCN(c4ccccc4Cl)CC3)ccc2C(=O)N2CCCCC21 (stereo unspecified)	2.6	2.3
COc1ccc(C=C(C#N)c2ccc([N+](=O)[O-])cc2)cc1	-18.0	/
CC(C)CN1CCn2cc(C(=O)N3CCN(c4ccccc4F)CC3)nc2C1	-8.6	37.8
Cc1ccc(S(=O)(=O)N=C2C=CC(=O)C(Br)=C2)c(C)c1	-8.2	93.0*
CCCCN(CCCC)S(=O)(=O)c1ccc(C(=O)Nc2nnc(C3CC3)o2)cc1	-7.3	26.0
CC(=O)Nc1ccc(S(=O)(=O)Nc2ccc(Nc3ccccc3)cc2)cc1	0.8	83.2*
CCN1CCN(Cc2c(O)ccc3c2OC(=CC=Cc2ccccc2)C3=O)CC1	-5.6	39.9
CC(Cl)C(=O)Nc1c(Cc2ccccc2)nc2ccccn12 (stereo unspecified)	71.6*	44.0
COc1ccc(OC)c(CNS(=O)(=O)c2ccc3[nH]c4c(c3c2)CCCCC4)c1	-3.6	85.3*
SMILES	Pf apPOL block	mHTT-CaM PPI inh
COc1ccc(-c2cn3ccn(-c4ccc(F)cc4)c(=O)c3n2)cc1	0.2	-7.9
O=C(Nc1cccs1)N(CCc1ccccc1)Cc1ccccn1	8.8	10.1
O=C(c1cn2c(n1)CSCC2)N1CCC(Cc2ccccc2)CC1	0.6	57.3*
O=C(c1cccc(Cl)c1)N1N=C(C(F)(F)F)CC1(O)c1ccc(Cl)cc1 (stereo unspecified)	12.4	76.0*
O=C(NC(Nc1ccc([N+](=O)[O-])cc1)C(Cl)(Cl)Cl)c1cccc([N+](=O)[O-])c1 (stereo unspecified)	-0.9	98.0*
O=C1OCCN1C(=O)[C@H]1[C@H](c2ccc(F)cc2)C(c2cccc(Cl)c2)=NN1c1ccc(Br)cc1	-4.2	93.6*
NC1=C(Nc2ccccc2)C(=O)c2ccccc2C1=O	-5.6	93.4*
O=C1C(=CC=Cc2ccco2)SC(=S)N1C1CCCCC1	18.4	77.8*
O=C(c1ccc(F)cc1)N1CCCC2(CC(c3cccnc3)=CO2)C1 (stereo unspecified)	0.4	27.7
Cc1ccc(-c2nc(C(=O)NC(C)C)c3n2CCCCC3)cc1	-2.0	19.9
Cc1ccc(S(=O)(=O)N2CCCN(S(=O)(=O)c3ccccc3Br)CC2)cc1	0.9	-12.7
c1ccc(N2CCN(c3ccccc3)C2c2cccnc2)cc1	-3.3	58.0*
CC(C)c1ccc(NC(=O)CNS(=O)(=O)c2ccc(Br)s2)cc1	-8.8	-1.0
CCOc1ccc(NC(=O)CSc2nnc(-c3ccco3)c(-c3ccco3)n2)cc1	-2.6	82.0*
CCN1C(=O)c2ccccc2Oc2ccc(C(=O)NC3CCCCC3)cc21	-3.5	5.2
CCCc1ccc(OCC(O)CN2CCN(c3ccc(OC)cc3)CC2)cc1 (stereo unspecified)	0.7	60.9*
COc1cc(C=C2SC(=S)N(c3ccc(C(=O)O)c(O)c3)C2=O)ccc1O	-46.1	69.9*
CC(C)(C)c1cc(C(c2ccccn2)N2CCCCC2)cc(C(C)(C)C)c1O (stereo unspecified)	-4.6	77.2*
COc1cccc(C2CC(c3cccc(OC)c3OC)n3ncnc3N2)c1 (stereo unspecified)	2.3	2.0
